# Experimental data: PubChem BioAssay AID434982 (The Scripps Research Institute Molecular Screening Center, 2010)
# Screen size: about 15,000 compounds; about 60 (0.4%) were called active. For the sample, actives were picked, then their nearest neighbours and some compounds at random. A number with no mark means an inactive call. Rule as the data show it: active = activation above about 2.2%; inactive = the rest.
# Experiment: agonists of NOTCH signaling (AID 434982)
# Conditions: NOTCH signaling luciferase reporter cells, luminescence; at 2.5 µM; stronger effect = higher value
row,Compound,activation
1,Cc1ccc(/C=c2\sc3nc4ccccc4n3c2=O)o1,-0.36%
2,Cc1cccc(Cl)c1NC(=S)NCCNC(=O)OC(C)(C)C,-0.1%
3,Cc1cc(C(F)(F)F)nc2c(-c3noc(-c4ccccc4)n3)cnn12,-0.99%
4,N#C/C(=C\C=C\c1ccccc1)c1nc2ccccc2[nH]1,-5.39%
5,CC(C)(C)OC(=O)n1ccc2cc(Br)ccc21,-0.83%
6,O=c1[nH]c2ccccc2c(=O)n1CCSc1ccc(Cl)cc1,-0.73%
7,N/C(=N\OC(=O)CCn1cccc(C(F)(F)F)c1=O)c1ccc(OC(F)(F)F)cc1,-0.58%
8,COc1cc(NC(=O)c2ncc(C(F)(F)F)cc2Cl)c(C(=O)O)cc1OC,-0.4%
9,NC(=S)N/N=C\Cc1nnnn1-c1ccc(Cl)cc1,0.16%
10,COC(OC)c1ccc(C#N)c(SCC(=O)Nc2ccc(C(F)(F)F)cc2)n1,-0.25%
11,CC(C)S(=O)(=O)c1cscc1N/C=C(/C#N)C(=O)C1CC1,0%
12,O=C(O)CC(CC(=O)Nc1cc(C(F)(F)F)ccc1N1CCOCC1)c1ccccc1 (centres undefined),-0.05%
13,CC(=O)Nc1ccc(F)cc1F,3.83% (active)
14,COc1ccc(CCNC(=O)c2ccccc2-c2ccccc2C(=O)O)cc1OC,-0.75%
15,Cn1cnc(S(=O)(=O)Nc2ccc3[nH]ccc3c2)c1,-0.46%
16,CC(=O)N1C=CC(c2c[nH]c3ccccc23)C=C1,-0.43%
17,OC(COc1ccc(Cl)c(Cl)c1)CN1CCC(Nc2nccc(C(F)(F)F)n2)CC1 (centres undefined),-0.76%
18,O=C(O)c1ccccc1N/C=C/[N+](=O)[O-],-0.62%
19,CC(C)(C)c1cc(C(=O)/C=C2/NC(=O)CS2)no1,0.5%
20,Cc1nnsc1C(=O)NN(C)c1ccc([N+](=O)[O-])cn1,-0.31%

row,Compound,activation
1,O=C(CSc1nnc(-c2ccncc2)o1)N1CCc2ccccc21,-0.94%
2,O=C(Nc1cccnc1Oc1ncnc2cc(Cl)ccc12)c1ccc(F)cc1,-5.46%
3,CS(=O)(=O)c1csc(C(=O)NCc2cccnc2)c1Cl,-0.31%
4,Cc1cc(/C(N)=N/OC(=O)c2cccs2)c(-c2ccccc2)o1,2.72% (active)
5,CCOC(=O)/C(C#N)=C/N=C(N/N=C/c1cccs1)SC,-0.19%
6,O=[N+]([O-])c1ccc(CSc2nnc(-c3ccncc3)o2)cc1,0.14%
7,N#C/C(=C\c1cccn1S(=O)(=O)c1ccccc1)C(=O)c1ccccc1,0.09%
8,O=C(Cn1nnc(N2CCOCC2)n1)N/N=C/c1ccc(-c2cccc([N+](=O)[O-])c2)o1,-0.66%
9,O=C(CN1C(=O)/C(=C/c2ccccc2Cl)N=C1c1ccccc1)c1ccccc1,-0.14%
10,COC(=O)c1noc(C)c1-c1ccnn1C(=O)c1ccc(Cl)cc1,0.11%
11,N#C/C=C/c1ccc(C(F)(F)F)cc1[N+](=O)[O-],-0.41%
12,CCOC(=O)COc1cccc2c(C)cc(=O)oc12,-0.24%
13,CCOC(=O)C(O)(NC(=O)Nc1ccccc1)C(F)(F)F (centres undefined),-0.73%
14,CSc1ccc(Br)cc1,0.1%
15,O=C(Cc1cccc2ccccc12)NNC(=O)Nc1ccc(Cl)cc1,-0.03%
16,O=C(Cn1c(=Nc2ccc(F)cc2)oc2ccccc2c1=O)c1ccccc1,-0.66%
17,CCCC1NC(=O)NC(C)=C1C(=O)OCC (centres undefined),-0.61%
18,CC1CN(c2ccc(NC(=S)NCc3cccs3)cc2)CC(C)O1 (centres undefined),-0.73%
19,CS(=O)(=O)/N=C(\N)c1ccncc1,-1.1%
